Experimental data as given in PubChem BioAssay (NCATS).
Inconclusive results are not listed. Values without a mark were called inactive. The source made the active and inactive calls. Calls follow the shape of the dose curve; as a rule, active = well fitted inhibition curve with a large enough effect; inconclusive = small, poorly fitted or top-dose-only effect; inactive = flat fitted curve, though single readings scatter. Non-standard residues stand in square brackets, D forms with d. Residues, ends and D or L forms follow the SMILES beside them. Orn = NCCC[C@H](N)C(=O)O

These compounds were tested against Voltage-gated inwardly rectifying potassium channel KCNH2 (Homo sapiens) (UniProt Q12809) (assay: qHTS Assay for Small Molecule Inhibitors of the Human hERG Channel Activity (AID 588834;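 also: lower thallium flux fluorescence means stronger hERG block; nearly all actives have a fitted effect of over 50% in size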; as to activity change, negative = inhibition: top concentration of the series differs between compounds)). Settings: U2OS BacMam hERG, FluxOR thallium flux fluorescence; series mostly up to 46.1 µM; activity change, negative = inhibition: at the top concentration.
In short: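 Homogeneous FluxOR thallium flux assay using hERG-expressing U2OS cells (BacMam). Compound treatment about 10 minutes preceded stimulation; reduced fluorescence taken as channel block.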
% is scaled to controls: 0 for no effect and ±100 for the full control effect; potency is read from the fitted curve at half-maximal effect.

Voltage-gated inwardly rectifying potassium channel KCNH2 (Homo sapiens), sequence (Q12809 whole entry, looked up): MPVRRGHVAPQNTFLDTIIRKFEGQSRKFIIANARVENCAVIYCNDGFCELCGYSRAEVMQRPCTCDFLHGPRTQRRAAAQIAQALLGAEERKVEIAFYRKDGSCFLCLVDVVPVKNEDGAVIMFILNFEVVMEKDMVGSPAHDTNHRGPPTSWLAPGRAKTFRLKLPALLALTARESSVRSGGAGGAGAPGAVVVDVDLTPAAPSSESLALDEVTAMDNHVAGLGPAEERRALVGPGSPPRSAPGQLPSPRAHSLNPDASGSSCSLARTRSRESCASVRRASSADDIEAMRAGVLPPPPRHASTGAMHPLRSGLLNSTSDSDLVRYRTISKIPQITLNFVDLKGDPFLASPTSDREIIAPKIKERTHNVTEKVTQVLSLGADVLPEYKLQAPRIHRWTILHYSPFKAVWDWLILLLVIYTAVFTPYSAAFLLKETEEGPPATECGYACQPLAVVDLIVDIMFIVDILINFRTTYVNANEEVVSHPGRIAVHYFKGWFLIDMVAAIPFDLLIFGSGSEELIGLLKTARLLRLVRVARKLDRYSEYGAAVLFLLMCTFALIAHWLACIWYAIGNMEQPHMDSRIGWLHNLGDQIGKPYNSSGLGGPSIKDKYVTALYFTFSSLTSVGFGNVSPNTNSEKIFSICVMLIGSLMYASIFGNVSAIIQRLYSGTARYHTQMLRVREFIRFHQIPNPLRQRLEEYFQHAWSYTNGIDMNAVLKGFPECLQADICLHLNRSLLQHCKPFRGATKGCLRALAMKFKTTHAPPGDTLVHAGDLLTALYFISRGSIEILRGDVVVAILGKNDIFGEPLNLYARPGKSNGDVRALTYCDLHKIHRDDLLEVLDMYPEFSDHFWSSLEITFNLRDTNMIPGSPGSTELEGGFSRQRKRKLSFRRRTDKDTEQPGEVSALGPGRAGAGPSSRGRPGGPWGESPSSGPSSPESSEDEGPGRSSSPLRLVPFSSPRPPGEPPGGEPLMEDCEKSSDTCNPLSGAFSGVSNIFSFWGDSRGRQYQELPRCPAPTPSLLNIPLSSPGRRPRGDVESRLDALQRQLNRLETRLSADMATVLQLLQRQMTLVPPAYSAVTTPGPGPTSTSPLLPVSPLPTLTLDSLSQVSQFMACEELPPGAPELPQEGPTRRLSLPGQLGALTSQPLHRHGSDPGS

Structure (SMILES) | activity change, negative = inhibition | Potency
CN=C(NC#N)Nc1ccc(C2=NNC(=O)C[C@@H]2C)cc1 | 10.2% | 
CO/N=C(\C(=O)N[C@@H]1C(=O)N2C(C(=O)O)=C(CSc3cnns3)CS[C@H]12)c1csc(N)n1 | 2.75% | 
C[C@]12CCC(=O)C=C1CC[C@@H]1[C@@H]2[C@@H](O)C[C@@]2(C)[C@H]1CC[C@]2(O)C(=O)COP(=O)(O)O | 6.35% | 
CC[C@H]1OC(=O)C[C@@H](O)[C@H](C)[C@@H](O[C@@H]2O[C@H](C)[C@@H](O)[C@H](N(C)C)[C@H]2O)[C@@H](CCN2C[C@H](C)C[C@H](C)C2)C[C@@H](C)C(=O)/C=C/C(C)=C/[C@@H]1CO[C@@H]1O[C@H](C)[C@@H](O)[C@@H](OC)[C@H]1OC | -4.74% | 
COc1cc2c(cc1O)CCN[C@]21CS[C@@H]2c3c(OC(C)=O)c(C)c4c(c3[C@H](COC1=O)N1[C@@H]2[C@H]2c3c(cc(C)c(OC)c3O)C[C@@H]([C@@H]1O)N2C)OCO4 | 3.31% | 
O=C(O)C1CCCN1 (configuration not stated) | 0.996% | 
COc1ccc(C[C@H](N)C(=O)N[C@H]2[C@@H](O)[C@H](n3cnc4c(N(C)C)ncnc43)O[C@@H]2CO)cc1 | 4.74% | 
CC(=O)N(CC(C)C(=O)O)c1c(I)cc(I)c(N)c1I (configuration not stated) | 2.32% [at 20.6 µM] | 
CC[C@@H](C(=O)O)[C@@H]1O[C@@H]([C@@H](C)[C@H](O)[C@H](C)C(=O)[C@H](CC)[C@H]2O[C@]3(C=C[C@@H](O)[C@]4(CC[C@@](C)([C@H]5CC[C@](O)(CC)[C@H](C)O5)O4)O3)[C@H](C)C[C@@H]2C)[C@@H](C)C[C@@H]1C | 22.8% | 
CC(C)C[C@@H]1NC(=O)[C@H](CCCN)NC(=O)[C@H](C(C)C)NC(=O)[C@@H]2CCCN2C(=O)[C@@H](Cc2ccccc2)NC(=O)[C@H](CC(C)C)NC(=O)[C@H](CCCN)NC(=O)[C@H](C(C)C)NC(=O)[C@@H]2CCCN2C(=O)[C@@H](Cc2ccccc2)NC1=O (cyclo(V[Orn]L[dF]PV[Orn]L[dF]P)) | 43% | 
C=C(NC(=O)C(=C)NC(=O)c1csc(C2=N[C@@H]3c4csc(n4)[C@H]4NC(=O)c5csc(n5)[C@H]([C@](C)(O)[C@@H](C)O)NC(=O)[C@H]5CSC(=N5)C(=CC)NC(=O)C([C@@H](C)O)NC(=O)c5csc(n5)[C@]3(CC2)NC(=O)[C@H](C)NC(=O)C(=C)NC(=O)[C@H](C)NC(=O)C([C@@H](C)CC)NC2C=Cc3c([C@H](C)O)cc(nc3C2O)C(=O)O[C@@H]4C)n1)C(N)=O (some centres not stated) | -18.2% [at 20.6 µM] | 
C[C@]12O[C@H](C[C@]1(O)CO)n1c3ccccc3c3c4c(c5c6ccccc6n2c5c31)CNC4=O | 10.3% | 
COC(=O)CCC(=O)CN | -3.52% | 
O=C(O)C[C@H](O)C[C@H](O)/C=C/c1c(C2CC2)nc2ccccc2c1-c1ccc(F)cc1 | -4.45% | 
CC(C)C(=O)OCC(=O)[C@@]12O[C@H](C3CCCCC3)O[C@@H]1C[C@H]1[C@@H]3CCC4=CC(=O)C=C[C@]4(C)[C@H]3[C@@H](O)C[C@@]12C |  | 3.98 µM (active)
CCCCCCOc1ccc(C(=N)N(CCCC)CCCC)c2ccccc12 |  | 2.24 µM (active)

Structure (SMILES) | activity change, negative = inhibition | Potency
CCCCCC(CC)COC(=O)CC(C(=O)OCC(CC)CCCC)S(=O)(=O)O (configuration not stated) | 0.0918% | 
Cc1cc(CC(C)CC(C)(C)C)n(O)c(=O)c1 (configuration not stated) (tested in a mixture with another compound) | 29.2% | 
OCCO[C@@H]1[C@@H](O)[C@H](O)[C@@H](CO)O[C@@H]1O | 3.57% | 
O=C1C(=O)c2ncccc2-c2cccnc21 | 8.63% | 
C[C@]12C=CC(=O)N[C@@H]1CC[C@@H]1[C@@H]2CC[C@]2(C)[C@@H](C(=O)Nc3cc(C(F)(F)F)ccc3C(F)(F)F)CC[C@@H]12 |  | 2.51 µM (active)
CNc1cc(OC)c(C(=O)N[C@H]2CCN(Cc3ccccc3)[C@H]2C)cc1Cl |  | 12.6 µM (active)
CCC(=O)O[C@]1(C(=O)CCl)[C@@H](C)C[C@H]2[C@@H]3C[C@H](F)C4=CC(=O)C=C[C@]4(C)[C@@]3(F)[C@@H](O)C[C@@]21C | -10.8% | 
COc1cc(-c2ccc(-[n+]3nc(-c4ccccc4)nn3-c3ccc([N+](=O)[O-])cc3)c(OC)c2)ccc1-[n+]1nc(-c2ccccc2)nn1-c1ccc([N+](=O)[O-])cc1 | 23% | 
C=C1CC[C@@H]2[C@](C)(CO)[C@H](O)CC[C@@]2(C)[C@@H]1C/C=C1/C(=O)OC[C@H]1O | 10.7% | 
CO[C@@H]1[C@@H](O[C@@H]2O[C@H](C)[C@@H](O[C@H]3C[C@@](C)(O)[C@@H](O)[C@H](C)O3)[C@H](N(C)C)[C@H]2O)[C@@H](CC=O)C[C@@H](C)[C@@H](O[C@@H]2CC[C@H](N(C)C)[C@@H](C)O2)/C=C/C=C/C[C@@H](C)OC(=O)C[C@H]1O | -1.02% [at 20.6 µM] | 
CC1(C)S[C@@H]2[C@H](NC(=O)Cc3ccccc3)C(=O)N2[C@H]1C(=O)O | 14.8% | 
CCOc1ccc(N=Nc2ccc(N)cc2N)cc1 | 15.8% | 
NCc1ccccc1CC(=O)N[C@@H]1C(=O)N2C(C(=O)O)=C(CSc3nnnn3CC(=O)O)CS[C@H]12 | -2.34% [at 20.6 µM] | 
C[C@H](CCC(=O)O)[C@H]1CC[C@H]2[C@@H]3[C@H](O)C[C@@H]4C[C@H](O)CC[C@]4(C)[C@H]3CC[C@]12C | 6.09% [at 20.6 µM] | 
Cc1cn([C@H]2C[C@H](O)[C@@H](CO)O2)c(=O)[nH]c1=O | 11% | 
CN1CCC(CN2c3ccccc3Sc3ccccc32)C1 (configuration not stated) |  | 12.6 µM (active)
